Assay results as given in PubChem BioAssay (Tox21).
Unmarked numbers belong to inactive results. Records with an inconclusive call do not appear. A call without a number means that no potency is given here. Active and inactive are the calls of the source. Unless noted, the call rests on the fitted dose curve.

Assays:
[1] = qHTS assay for small molecule agonists of the p53 signaling pathway (AID 651631); further: nearly all actives have a fitted effect of over 15% in size; further: potency means the concentration at half of the fitted maximal effect
In short: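 HCT-116 cells carrying a stable p53 response element–beta-lactamase reporter were plated, rested 5 h at 37 °C, then exposed to compound in DMSO for 16 h at 37 °C; reporter activity was read as FRET substrate fluorescence after 2 h at room temperature.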

[2] = qHTS assay to identify small molecule agonists of the estrogen related receptor signaling pathway with the pleiotropic PPARgamma coactivator (PGC) from Tox21 10K library (AID 1224842; active means well fitted curve in the direction sought with a large enough effect in the repeat runs; an effect the other way counts as inactive or inconclusive; further: potency means the concentration at half of the fitted maximal effect; nearly all actives have a fitted effect of over 15% in size)
In short: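 PGC/ERR reporter cells (NTP line) were seeded 2,000 per well, rested 6 h at 37 C/5% CO2, then pin-dosed with compounds in DMSO for 18 h at 37 C; luciferase read by One-Glo luminescence after 30 min at room temperature.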

[3] = qHTS assay to identify small molecule agonists of the estrogen related receptor (ERR) signaling pathway from Tox21 library (AID 1224849); settings: ERR reporter cell line, ONE-Glo luciferase, 18 h; at 92.4 µM (top of the series) unless noted; further: nearly all actives have a fitted effect of over 15% in size
In short: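 Reporter cells (ERR, NTP source) treated with Tox21 10K compounds 18 h, 37 C. Readout: ONE-Glo luminescence, 30 min RT.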

[4] = Caspase-3/7 induction in HepG2 cells by small molecules, qHTS assay (AID 1346978; active means well fitted curve in the direction sought with a large enough effect in the repeat runs; an effect the other way counts as inactive or inconclusive; further: nearly all actives have a fitted effect of over 15% in size)
In short: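 Wild-type HepG2 cells (2,000/well) were settled 5 h at 37 C, 5% CO2, then exposed to compounds in DMSO for 17 h. Caspase-3/7 activity was read by luminescence 30 min after adding Caspase-Glo 3/7 reagent at room temperature.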

[5] = biological target: Acetylcholinesterase (Homo sapiens) (UniProt P22303); assay: Acetylcholinesterase (AChE) small molecule antagonists: colormetric cell-based qHTS assay (AID 1347395); further: nearly all actives have a fitted effect of over 30% in size
In short: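 SH-SY5Y cells, plated overnight at 37 C, were exposed to compounds for 30 min at 37 C and 5% CO2. Acetylthiocholine plus DTNB was then added, and thiocholine from endogenous AChE was quantified colorimetrically after 90 min at 37 C.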

[6] = biological target: Acetylcholinesterase (Homo sapiens) (UniProt P22303); assay: Acetylcholinesterase (AChE) small molecule antagonists: enzyme-based qHTS assay (AID 1347397); settings: Potency: AChE enzyme activity inhibition; outcome: AChE enzyme activity inhibition; further: nearly all actives have a fitted effect of over 55% in size
In short: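 Tox21 library chemicals are tested in qHTS format against recombinant human AChE. The enzyme, dispensed at 50 mU/mL, sits with compound for 30 min at room temperature. A DTNB–acetylthiocholine cocktail follows, and colour is read after 10 min.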

[7] = biological target: Acetylcholinesterase (Homo sapiens) (UniProt P22303); assay: Acetylcholinesterase (AChE) small molecule antagonists: fluorescence cell-based qHTS assay (AID 1347398); settings: Potency: AChE activity; outcome: AChE activity; further: nearly all actives have a fitted effect of over 50% in size
In short: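 Cellular AChE inhibition: SH-SY5Y cells treated with test chemical for 30 min at 37 C, then acetylthiocholine hydrolysis followed over 40 min at room temperature via thiocholine-reactive Thiolite Green fluorescence (490/520 nm).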

[8] = biological target: Acetylcholinesterase (Homo sapiens) (UniProt P22303); assay: Acetylcholinesterase (AChE) small molecule antagonists: enzyme-based qHTS assay with human liver microsomes (AID 1347399); settings: Potency: qHTS inhibition; outcome: qHTS inhibition; further: nearly all actives have a fitted effect of over 60% in size
In short: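 Recombinant human AChE (50 mU/mL in the enzyme mix) and human liver microsomes (0.25 mg/mL final) were preincubated with compound and NADPH (0.25 mg/mL final) for 30 min at 37 C. Acetylthiocholine/DTNB was then added; thiocholine was read colorimetrically after 10 min at room temperature.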

Aromatase (Homo sapiens) = Aromatase (Homo sapiens) (UniProt P11511); assay: qHTS assay to identify aromatase inhibitors (AID 743083; active means well fitted curve in the direction sought with a large enough effect in the repeat runs; an effect the other way counts as inactive or inconclusive; further: nearly all actives have a fitted effect of over 55% in size)
[9] = biological target: Aryl hydrocarbon receptor (Homo sapiens) (UniProt P35869); assay: qHTS assay to identify small molecule that activate the aryl hydrocarbon receptor (AhR) signaling pathway (AID 743085; active means well fitted curve in the direction sought with a large enough effect in the repeat runs; an effect the other way counts as inactive or inconclusive; further: nearly all actives have a fitted effect of over 15% in size; further: potency means the concentration at half of the fitted maximal effect;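 on activation: HG2L7.5c1 human HepG2 liver cells with stably integrated DRE-driven firefly reporter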)
In short: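 HepG2 cells (HG2L7.5c1) stably carrying a firefly luciferase reporter driven by 20 dioxin responsive elements were exposed to compound for 24 h at 37C after a 5 h settling period; luminescence rise (ONE-Glo) indicated activation.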

[10] = qHTS assay to identify small molecule agonists of H2AX (AID 1224845; active means well fitted activation curve with a large enough effect in the signal ratio in the repeat runs, not every such curve was filed as active; the % refers to the signal ratio)
In short: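 Wild-type CHO-K1 cells plated overnight, then exposed 3 hr at 37C to compounds at 15 concentrations (0.76% DMSO). Lysed, then HTRF anti-pH2AX(S139)-cryptate/anti-H2AX-d2 detection after 24 hr at room temperature; emissions 665 and 620 nm.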

Acetylcholinesterase (Homo sapiens), sequence (P22303 whole entry, looked up): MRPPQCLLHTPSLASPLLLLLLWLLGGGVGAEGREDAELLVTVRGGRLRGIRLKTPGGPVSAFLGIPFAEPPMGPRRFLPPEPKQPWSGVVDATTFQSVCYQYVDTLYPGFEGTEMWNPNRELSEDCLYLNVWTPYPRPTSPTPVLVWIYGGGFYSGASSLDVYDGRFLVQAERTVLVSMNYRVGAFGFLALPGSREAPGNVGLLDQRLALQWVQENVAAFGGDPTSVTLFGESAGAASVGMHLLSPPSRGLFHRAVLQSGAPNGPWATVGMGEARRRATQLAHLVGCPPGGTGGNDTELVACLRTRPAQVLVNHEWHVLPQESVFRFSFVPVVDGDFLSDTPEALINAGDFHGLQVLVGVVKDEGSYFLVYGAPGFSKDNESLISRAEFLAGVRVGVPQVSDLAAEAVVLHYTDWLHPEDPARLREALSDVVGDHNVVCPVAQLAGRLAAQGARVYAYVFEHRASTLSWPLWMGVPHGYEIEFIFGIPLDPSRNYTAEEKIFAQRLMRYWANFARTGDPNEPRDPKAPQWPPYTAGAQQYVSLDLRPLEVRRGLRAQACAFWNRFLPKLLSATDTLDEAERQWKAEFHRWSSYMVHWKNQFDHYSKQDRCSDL
Aryl hydrocarbon receptor (Homo sapiens), sequence (P35869 whole entry, looked up): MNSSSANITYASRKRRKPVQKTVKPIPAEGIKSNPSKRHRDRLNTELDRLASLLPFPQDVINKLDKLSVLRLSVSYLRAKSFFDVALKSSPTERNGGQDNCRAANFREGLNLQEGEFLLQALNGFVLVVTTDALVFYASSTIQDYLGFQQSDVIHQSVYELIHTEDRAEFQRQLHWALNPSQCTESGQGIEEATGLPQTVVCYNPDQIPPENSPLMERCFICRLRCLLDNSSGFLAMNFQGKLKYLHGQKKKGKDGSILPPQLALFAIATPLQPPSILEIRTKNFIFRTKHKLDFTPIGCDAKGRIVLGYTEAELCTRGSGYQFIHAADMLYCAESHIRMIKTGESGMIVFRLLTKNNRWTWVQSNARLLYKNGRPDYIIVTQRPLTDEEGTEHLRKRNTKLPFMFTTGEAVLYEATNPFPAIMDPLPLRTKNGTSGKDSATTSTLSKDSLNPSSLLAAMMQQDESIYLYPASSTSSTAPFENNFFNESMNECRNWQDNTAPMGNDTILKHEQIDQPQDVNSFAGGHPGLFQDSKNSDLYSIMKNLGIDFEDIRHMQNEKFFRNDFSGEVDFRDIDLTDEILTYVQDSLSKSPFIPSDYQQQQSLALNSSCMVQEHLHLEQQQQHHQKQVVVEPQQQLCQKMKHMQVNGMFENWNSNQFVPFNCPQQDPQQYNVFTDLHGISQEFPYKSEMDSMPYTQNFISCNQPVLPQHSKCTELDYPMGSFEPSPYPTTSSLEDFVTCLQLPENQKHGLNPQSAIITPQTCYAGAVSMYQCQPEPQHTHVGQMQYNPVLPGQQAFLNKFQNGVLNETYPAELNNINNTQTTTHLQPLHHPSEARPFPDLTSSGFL
Aromatase (Homo sapiens), sequence (P11511 whole entry, looked up): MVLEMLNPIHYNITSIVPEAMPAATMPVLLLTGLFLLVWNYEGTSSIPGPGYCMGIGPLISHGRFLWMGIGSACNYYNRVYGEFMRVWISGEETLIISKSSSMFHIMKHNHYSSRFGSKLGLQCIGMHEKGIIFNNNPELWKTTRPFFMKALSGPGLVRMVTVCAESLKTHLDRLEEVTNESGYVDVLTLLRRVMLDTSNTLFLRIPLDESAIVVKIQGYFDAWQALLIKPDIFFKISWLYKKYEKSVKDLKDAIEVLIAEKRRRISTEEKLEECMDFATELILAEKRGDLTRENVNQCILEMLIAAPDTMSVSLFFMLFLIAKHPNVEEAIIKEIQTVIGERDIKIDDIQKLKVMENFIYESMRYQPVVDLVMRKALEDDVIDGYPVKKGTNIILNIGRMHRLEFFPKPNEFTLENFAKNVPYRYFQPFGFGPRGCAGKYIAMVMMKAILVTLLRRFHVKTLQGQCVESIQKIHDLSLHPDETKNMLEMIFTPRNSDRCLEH

Structure (SMILES): O=Nc1ccc(Nc2ccccc2)cc1
- Potency [1]: 61.1 µM (active)
- Potency [2]: 9.74 µM (active)
- activity change, positive = activation [3]: -79.9% (active)
- Potency [4]: inactive
- Potency [5]: inactive
- Potency [6]: inactive
- Potency [7]: inactive
- Potency [8]: inactive

Structure (SMILES): Cc1ccc([N+](=O)[O-])c(C)c1
- Potency [1]: inactive
- Potency (Aromatase (Homo sapiens)): inactive
- Potency [9]: inactive
- activity change, positive = activation [3]: -82.5%
- Potency [5]: inactive
- Potency [6]: inactive
- Potency [7]: inactive
- Potency [8]: inactive

Structure (SMILES): Cc1ccc([N+](=O)[O-])cc1N
- Potency [1]: inactive
- Potency (Aromatase (Homo sapiens)): inactive
- Potency [9]: 61.1 µM (active)
- Potency [10]: inactive
- Potency [5]: inactive
- Potency [6]: inactive
- Potency [7]: inactive
- Potency [8]: inactive
